Screening data (PubChem BioAssay)
Only some compounds are listed: those with a hit (about 2.4% of all), similar ones and a draw of the others.
CHO-K1 Ca PAM = nonselective activator or artifact in parental CHO-K1 calcium assay; AID 602247; ATP EC20, Fluo-8 calcium fluorescence; 0% at ATP EC20, 100% at ATP max; 360,000 compounds, 0.02% hits; activation, % at 3 µM;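 active means activation above the run cutoff, the mean activation of all test compounds plus 3 SD, cut at about 40% in these data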;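 further: peak over basal fluorescence ratio in a 140 s read after ATP addition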
M1 antag = human CHRM1 antagonism | P11229 | CHO-K1 hM1, Fluo-8 calcium fluorescence, ACh EC80 antagonist | inhibition, % at 3 µM | 360,000 compounds, 1.3% hits | AID 588852;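 active means percent inhibition above its own plate's cutoff, namely the mean of that plate's compound wells plus 3 SD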;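 further: peak over basal fluorescence ratio during 140 s after agonist addition; 0% = ACh EC80 plus DMSO and 100% = DMSO alone without agonist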
Target sequence (P11229 whole entry, looked up): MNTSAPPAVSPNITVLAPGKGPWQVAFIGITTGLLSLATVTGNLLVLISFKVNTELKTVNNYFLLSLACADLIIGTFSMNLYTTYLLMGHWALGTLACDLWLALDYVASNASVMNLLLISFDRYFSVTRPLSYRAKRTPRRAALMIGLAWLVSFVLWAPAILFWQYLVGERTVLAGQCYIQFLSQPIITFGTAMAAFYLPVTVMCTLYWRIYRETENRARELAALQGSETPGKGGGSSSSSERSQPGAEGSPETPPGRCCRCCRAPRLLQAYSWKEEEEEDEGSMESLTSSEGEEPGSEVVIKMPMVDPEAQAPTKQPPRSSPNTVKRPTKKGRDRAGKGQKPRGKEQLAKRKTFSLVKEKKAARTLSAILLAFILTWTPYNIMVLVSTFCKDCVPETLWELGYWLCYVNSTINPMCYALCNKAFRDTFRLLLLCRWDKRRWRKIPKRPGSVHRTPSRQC
M1 ag parental = counter-screen for M1 agonists: effect in parental CHO-K1 cells. activation, % at 3 µM. Fluo-8 calcium fluorescence; scaled to maximal ATP response, vehicle zero. 360,000 compounds, 0.48% hits; in the data active means activation above about 15%;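 further: untransfected CHO-K1 host cells lacking M1 receptor as counterscreen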
M1 ag = human M1 muscarinic receptor agonism; P11229; CHO-K1 hM1, Fluo-8 calcium fluorescence, agonist mode; 0% DMSO, 100% acetylcholine EC100; activation, % at 3 µM; 360,000 compounds, 0.33% hits;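 active means activation above the run's mean compound activation plus 3 SD, cut at about 16% in these data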;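 further: peak over basal fluorescence ratio within a 140 s kinetic read after compound addition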
CHRM1 PAM = potentiates human M1 receptor response to acetylcholine; P11229; CHO-K1 hM1, Fluo-8 calcium fluorescence, ACh EC20; 0% = ACh EC20, 100% = maximal ACh; activation, % at 3 µM; 360,000 compounds, 0.088% hits; AID 588819; in the data active means activation above about 19%, passing the limit was not always enough
CHO-K1 Ca antag = nonselective inhibitor or artifact in parental CHO-K1 cells. ATP-induced calcium, Fluo-8 fluorescence. inhibition, % at 3 µM. 360,000 compounds, 0.6% hits;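 active means inhibition above a per-plate cutoff, the plate's mean sample inhibition plus 3 SD, cut at about 24% in these data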;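 further: 0% = DMSO plus EC80 ATP and 100% = DMSO alone without ATP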
Active calls of the source: *; . = no result given; ! = a repeat was not active.

SMILES	CHO-K1 Ca PAM	M1 antag	M1 ag parental	M1 ag	CHRM1 PAM	CHO-K1 Ca antag
CCOC(=O)c1c(-c2ccccc2)csc1NC(=O)c1ccc(N2C(=O)CCC2=O)cc1	-13	15	0	-3	-6	25*
CCOc1ccc(C(=O)CCC(=O)N(CC)CC(=O)Nc2c(F)cccc2F)cc1	-3	-2	0	-4	7	-10
O=C(Cn1c(=O)[nH]c2ccccc2c1=O)Nc1ccc2c(c1)OCO2	11	-5	0	-1	8	-11
O=C(Nc1ccc2c(c1)OCO2)c1ccc2sc([C@@H]3O[C@H](CO)[C@@H](O)[C@H]3O)nc2c1	4	-9	0	-2	3	0
CCOC(=O)c1ccc(CNC(=O)c2cc(COc3ccccc3SC)on2)o1	8	-1	3	-5	-5	-16
CCOC(=O)CN1C(=N)N(c2nc(NC(C)C)nc(NC(C)C)n2)CC1=O	-15	2	-1	-6	-3	31*
Cc1cc(C(=O)CSc2cccc[n+]2[O-])c(C)n1-c1ccc(OC(F)F)cc1	17	-7	13	0	2	-8
CC(=O)Nc1ccc(/C=N/N2CCCCC2)cc1	-5	13	0	35*	-15	2
CC(C)(C)OC(=O)CNC(=O)c1[nH]cnc1C(=O)NCCCCCN	2	2	0	-7	2	-6
CC1(c2ccc([N+](=O)[O-])cc2)Nc2ccccc2S1 (stereo not drawn)	1	-3	15*	0	4	13
COc1ccc(N2C(=O)c3ccc(C(=O)Nc4ccccc4OC)cc3C2=O)cc1	1	-20	1	1	15	-12
CCNC(=O)C1CC(=O)N(CCCc2ccccc2)C(=Nc2ccccc2)S1 (stereo not drawn)	10	-12	19*	-4	7	1
CSc1ccc2c(c1)C(N1CCN(C)CC1)Cc1ccccc1S2 (stereo not drawn)	0	79*	15*!	-1	-22	11
COc1ccc(CN(Cc2ccccn2)S(=O)(=O)c2ccc(-n3cnnn3)cc2)cc1	-5	-12	1	-3	-5	40*
COc1cc(CN2C(=O)C(C)ON=C2c2ccccc2F)cc(OC)c1 (stereo not drawn)	-10	-4	0	-5	3	9
CCN1C(=O)C(CC(=O)Nc2ccccc2Cl)N(NC(=O)c2cccc(F)c2)C1=S (stereo not drawn)	16	-4	4	-1	4	-15
COC(=O)C(NC(=O)c1ccccc1Cl)(Nc1ncc(S(=O)(=O)c2ccc([N+](=O)[O-])cc2)s1)C(F)(F)F (stereo not drawn)	18	10	10	22*	2	2
O=[N+]([O-])c1ccc(S(=O)(=O)Nc2ccncc2)cc1	1	-7	-1	-4	2	-9
CN1CCN(C(=O)CN(c2cccc(Cl)c2)S(=O)(=O)c2ccccc2)CC1	14	28*	0	-5	-9	-7
O=C1CCC(=O)c2ccc3c4c(ccc1c24)CC3	3	-9	0	-6	2	-5
Cc1ccc(C(=O)N(CC(C)C)c2nc3ccccc3s2)o1	11	-7	1	-3	1	-17
Cc1cccc(COC[C@H](Cc2ccccc2)N2CCN(C(=O)c3cc(Cl)cc(Cl)c3)CCC2=O)c1	-2	.	0	.	.	-9
CCc1ccc(NC(=O)C2CCN(S(=O)(=O)c3ccc4c(c3)NC(=O)C(C)S4)CC2)cc1 (stereo not drawn)	4	55*	6	-2	-19	11
COc1cc(/C=C2/SC(=S)NC2=O)ccc1OS(=O)(=O)c1ccc(C)cc1	-4	12	11	0	-10	25*
CC(=O)c1c(C)[nH]c(C(=O)COC(=O)C2(C)CC2(Cl)Cl)c1C (stereo not drawn)	2	20	20*	1	-14	-7
O=C(Nc1ccccc1)c1cc(C2CCCN(C(=O)CCc3ccccc3)C2)on1 (stereo not drawn)	12	-12	2	-4	0	-6
CC1CCC(NC(=O)COC(=O)c2n[nH]c(=O)c3ccccc23)CC1 (stereo not drawn)	4	-17	1	-2	13	-4
O=C(COc1ccc2ccccc2c1)N1CCNCC1	23	-21	0	-3	17	-23
COc1ccc(NC(=O)C2Cc3c(-c4ccc5c(c4)OCO5)ccnc3O2)cc1OC (stereo not drawn)	-2	33*	11	2	-15	6
